Screening results as filed in PubChem BioAssay.
This is a sample that favours compounds with a hit; in the whole collection about 19% have one here.
VP16 counter – VP16 counterscreen qHTS for inhibitors of ROR gamma transcriptional activity; Drosophila S2 Gal4-VP16 UAS-luciferase, luminescence, 20 h; AID 2546, 2010; 3.5% of 310,000 active; Potency, µM (titrated, usually from 53.6 µM), inactives show at the top dose activity, negative = inhibition, hits mostly inhibitors;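 further: Gal4-VP16 expression switched on by copper sulfate through the metallothionein promoter; nearly all actives have a fitted effect of over 50% in size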
DT40 TDP1 CPT – qHTS for Inhibitors of human tyrosyl-DNA phosphodiesterase 1 (TDP1): qHTS in cells in presence of CPT; 12% of 420,000 active; AID 686979, 2013; chicken DT40 Tdp1-/-;hTDP1 cells + 20 nM CPT, ATP luminescence, 48 h; Potency, µM (series often up to 46.2 µM), inactives show at the top dose activity change, negative = growth inhibition, most hits filed as inhibitors; further: nearly all actives have a fitted effect of over 55% in size
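Chicken DT40 Tdp1-/- cells complemented with human TDP1, 400 cells/well, exposed to compounds plus 20 nM camptothecin for at least 48 h at 37 C; viability read as ATP content by CellTiter-Glo luminescence.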
TDP1 block – qHTS Assay for Inhibitors of Tyrosyl-DNA Phosphodiesterase (TDP1) | recombinant TDP1, AlphaScreen DNA substrate cleavage | Potency, µM (series often up to 130 µM), without a hit: at the highest dose activity change, negative = inhibition, actives largely listed as inhibitors | 0.28% of 350,000 active | AID 485290, 2010; further: nearly all actives have a fitted effect of over 40% in size
Target sequence (Q9NUW8 whole entry, looked up): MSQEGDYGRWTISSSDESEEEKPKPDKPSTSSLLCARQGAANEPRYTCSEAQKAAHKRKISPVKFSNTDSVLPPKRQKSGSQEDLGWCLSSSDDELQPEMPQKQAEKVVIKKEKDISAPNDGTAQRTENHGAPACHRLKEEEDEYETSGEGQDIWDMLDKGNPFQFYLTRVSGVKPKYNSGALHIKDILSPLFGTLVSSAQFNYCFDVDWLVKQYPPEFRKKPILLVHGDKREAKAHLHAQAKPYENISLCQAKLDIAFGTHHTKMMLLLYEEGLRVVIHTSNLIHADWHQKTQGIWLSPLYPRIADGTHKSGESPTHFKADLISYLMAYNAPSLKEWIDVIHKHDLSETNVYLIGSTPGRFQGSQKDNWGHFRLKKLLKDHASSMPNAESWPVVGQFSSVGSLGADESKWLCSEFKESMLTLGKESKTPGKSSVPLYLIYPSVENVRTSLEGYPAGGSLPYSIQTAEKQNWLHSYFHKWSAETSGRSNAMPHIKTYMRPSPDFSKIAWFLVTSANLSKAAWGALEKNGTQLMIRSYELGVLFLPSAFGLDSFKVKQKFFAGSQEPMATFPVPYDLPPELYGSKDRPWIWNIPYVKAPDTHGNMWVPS
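AlphaScreen read-out: signal falls as enzyme removes the 3' tyrosine-FITC from a 5'-biotinylated DNA oligo (15 nM, 5 min, RT). Enzyme was E. coli-made recombinant Tdp1 at 1 nM, exposed to compound for 15 min beforehand; beads 10 ug/ml, 10 min.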
RORgamma inh – qHTS for inhibitors of ROR gamma transcriptional activity | Potency, µM (titrated, usually from 53.6 µM), for the others: at the highest dose activity change, negative = inhibition, actives largely listed as inhibitors | Drosophila S2 Gal4-RORgamma UAS-luciferase reporter, 20 h | 5.4% of 310,000 active | AID 2551, 2010; further: nearly all actives have a fitted effect of over 60% in size
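ROR gamma transcriptional activity was tracked as Gal4-UAS luciferase output in stably transfected Drosophila Schneider cells, with compound added 1 hr before 700 uM copper sulfate induction and a 20 hr ambient-temperature incubation.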
TDP1 cell noCPT – qHTS for Inhibitors of human tyrosyl-DNA phosphodiesterase 1 (TDP1): qHTS in cells in absence of CPT; DT40 Tdp1-/- hTDP1 cells, no CPT, ATP luminescence, 48 h; AID 686978, 2013; 15% of 420,000 active; Potency, µM (titrated, usually from 46.2 µM), inactives show at the highest dose activity change, negative = growth inhibition, most hits filed as inhibitors; further: nearly all actives have a fitted effect of over 55% in size
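Stably hTDP1-transfected Tdp1-null chicken DT40 cells were treated with library compounds minus camptothecin and grown for at least 48 hr at 37 °C, after which cellular ATP was quantified by luminescence.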
An asterisk follows results filed as active; ? = inconclusive; · = no result shown; [ ] = dose if it differs, or a comment. The call rests on the fitted dose curve; in most records, active means well fitted curve in the direction sought with a large enough effect; inconclusive means small, poorly fitted or top-dose-only effect, or another doubt; inactive means no such curve, though single readings can be large; an effect the other way counts as inactive or inconclusive. On the % scale 0 is the no-effect control and ±100 the full control effect; potency means the concentration at half of the fitted maximal effect.

SMILES | VP16 counter | DT40 TDP1 CPT | TDP1 block | RORgamma inh | TDP1 cell noCPT
Cn1c(Sc2ccc(Br)cc2)c(C=O)c2ccccc21 | 2.1% | ? | 1.0% | 20.7% | 13µM*
COc1ccc2c(c1OC)C(=O)O[C@@H]2[C@H]1c2c(cc3c(c2OC)OCO3)CCN1C | -4.2% | 4.0% | 5.5% | -2.0% | -25.5%
COC(=O)N/N=C/c1cccc([N+](=O)[O-])c1 | -13.1% | 6.6% | 4.8% | 15.4% | -3.4%
Cc1cc(C)cc(N2C(=O)C3CCCN3C2=S)c1 (stereo not drawn) | -2.4% | -1.5% | · | -0.3% | -3.1%
COc1ccc(-n2c(-c3ccc(Cl)cc3)c[nH]c2=S)cc1 | 2.82µM* | -21.5% | · | 0.447µM* | -8.4%
CC(C)(C)NC(=O)[C@@H]1C[C@@H]2CCCC[C@@H]2CN1C[C@@H](O)[C@H](Cc1ccccc1)NC(=O)[C@H](CC(N)=O)NC(=O)c1ccc2ccccc2n1 | -12.4% | ? | 18.9% | 7.2% | 15µM*
O=C(NNC(=O)c1cccnc1SCc1cccc([N+](=O)[O-])c1)c1ccc(F)cc1 | ? | 23.1µM* | -1.1% | ? | 11.6µM*
CCOC(=O)C1=C(C)N=c2s/c(=C\c3cc(OC)c(OC)c(OC)c3)c(=O)n2C1/C=C/c1ccccc1 (stereo not drawn) | 1.7% | -3.5% | -2.6% | -13.5% | ?
CC(C)C(C(=O)C=[N+]=[N-])N1C(=O)c2ccccc2C1=O (stereo not drawn) | -0.5% | -6.7% | 2.1% | -1.0% | -1.7%
COc1ccc(-c2[nH]ncc2-c2csc(C)n2)c(O)c1 | ? | ? | -2.6% | -42.6% | ?
CC(=O)N1CCCc2ccc(NS(=O)(=O)c3ccccc3)cc21 | · | -16.3% | · | · | ?
CCN(C[C@H]1N[C@@](CC)(C(=O)OC)[C@H]2C(=O)N(Cc3ccccc3)C(=O)[C@@H]12)C(=O)Nc1ccc(C(F)(F)F)cc1 | · | -8.8% | -0.2% | · | 6.51µM*
C[C@H]1COC(=O)[C@H](Cc2ccc(F)cc2)C/C=C\C[C@H](CC(=O)N(CCO)Cc2ccccc2)C(=O)N1 | · | ? | 1.1% | · | ?
CCc1nc2c(OCc3ccccc3C(=O)OC)cccn2c1N(C)C(=O)c1cccs1 | · | ? | · | · | 29.1µM*
COc1cc(OC)c(OC)cc1/C=N/NC(=S)NCCN1CCOCC1 | 7.08µM* | 18.4µM* | 0.0% | 3.98µM* | 16.4µM*
COc1ccc(-c2csc3ncn(-c4ccccc4)c(=O)c23)cc1OC | -2.9% | -1.9% | 0.0% | 36.1% | -17.7%
CS(=O)(=O)Nc1cccc(-c2nc(NC3CC3)c3ccccc3n2)c1 | 2.9% | ? | · | 34.3% | ?
COc1cccc(C(=O)c2sc(NC(C)C)nc2N)c1 | 11.2µM* | ? | 2.2%[56.1 µM] | ? | ?
CCc1nc2c(OCCOc3ccccc3)cccn2c1N(C)C(=O)C1CC1 | · | 16.4µM* | · | · | ?
Cn1c(-c2sc(=S)n(-c3ccccc3)c2N)nc2ccccc21 | -2.3% | -3.4% | 3.1% | 7.94µM* | -18.5%
C=CCNC(=S)N/N=C/c1ccc(N(CC)Cc2ccccc2)cc1 | 0.708µM* | 20.6µM* | 5.5% | 0.501µM* | 18.4µM*
CC1(c2ccc(Cl)cc2Cl)OCC(Cn2ccnc2)O1 (stereo not drawn) | -28.1% | 20.6µM* | -1.0% | -10.6% | 23.1µM*
CCOc1ccccc1NC(=O)c1cccc(NC(=O)C(C)C)c1 | -0.5% | -22.0% | 0.0% | 9.4% | ?
COCCn1c(SCC(=O)Nc2cccnc2Cl)nc2ccccc21 | · | -19.0% | -0.8% | · | -26.9%
O=C(O)c1ccc(/C=N/N2CCN(c3ccccc3)CC2)cc1 | -3.6% | 1.2% | 7.0% | -7.7% | 1.8%
C/C(=N\Nc1nc(-c2ccc(C)cc2C)cs1)c1cc2ccccc2oc1=O | ? | ? | 5.5% | ? | ?
